Results reported in ChEMBL document CHEMBL3988442, “University of Dundee, Small-Polar-MMV Screening Library” (2021).
For some of these results: Potency and affinity values are given separately.

How the values were obtained:
Parameters in all cases: scale not given: direction of the effect not stated beside the values
[1] = target: Protein translocase subunit SecA (Escherichia coli (strain K12)) (UniProt P10408); test: Assay to Identify E. coli SecA ATPase Inhibitors; type: functional; conditions: 30 µM
Protein translocase subunit SecA (Escherichia coli (strain K12)), sequence (P10408 whole entry): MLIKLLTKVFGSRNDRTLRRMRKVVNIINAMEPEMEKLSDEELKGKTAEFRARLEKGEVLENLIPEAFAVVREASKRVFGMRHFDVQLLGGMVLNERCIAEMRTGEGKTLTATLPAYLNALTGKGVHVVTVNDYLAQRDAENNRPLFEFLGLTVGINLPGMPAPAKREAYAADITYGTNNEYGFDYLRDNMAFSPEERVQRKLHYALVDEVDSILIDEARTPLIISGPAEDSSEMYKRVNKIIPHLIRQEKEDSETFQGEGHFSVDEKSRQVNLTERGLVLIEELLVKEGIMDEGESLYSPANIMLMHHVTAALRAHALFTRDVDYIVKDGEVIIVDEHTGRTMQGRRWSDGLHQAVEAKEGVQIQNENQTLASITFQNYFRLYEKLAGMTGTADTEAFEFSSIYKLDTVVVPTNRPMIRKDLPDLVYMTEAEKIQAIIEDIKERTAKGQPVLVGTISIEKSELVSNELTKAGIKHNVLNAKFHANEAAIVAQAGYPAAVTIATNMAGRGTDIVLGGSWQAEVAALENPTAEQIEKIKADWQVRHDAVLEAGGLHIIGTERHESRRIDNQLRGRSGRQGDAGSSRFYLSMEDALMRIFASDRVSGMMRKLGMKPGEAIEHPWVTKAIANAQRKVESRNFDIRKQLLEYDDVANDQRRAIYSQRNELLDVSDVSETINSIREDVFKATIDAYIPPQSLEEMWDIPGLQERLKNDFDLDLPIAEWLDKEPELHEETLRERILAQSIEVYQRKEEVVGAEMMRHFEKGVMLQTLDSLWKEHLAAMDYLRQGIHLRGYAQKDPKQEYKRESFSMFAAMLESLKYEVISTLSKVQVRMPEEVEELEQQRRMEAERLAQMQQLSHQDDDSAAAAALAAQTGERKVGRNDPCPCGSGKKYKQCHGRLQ

[2] = target: T1, Ubiquitin-activating enzyme e1, putative (Leishmania donovani (strain BPK282A1)) (UniProt E9BSI1); test: Leishmania donovani Ubiquitin Activating Enzyme (LdE1); type: functional; conditions: 30 µM
T1 sequence (whole entry): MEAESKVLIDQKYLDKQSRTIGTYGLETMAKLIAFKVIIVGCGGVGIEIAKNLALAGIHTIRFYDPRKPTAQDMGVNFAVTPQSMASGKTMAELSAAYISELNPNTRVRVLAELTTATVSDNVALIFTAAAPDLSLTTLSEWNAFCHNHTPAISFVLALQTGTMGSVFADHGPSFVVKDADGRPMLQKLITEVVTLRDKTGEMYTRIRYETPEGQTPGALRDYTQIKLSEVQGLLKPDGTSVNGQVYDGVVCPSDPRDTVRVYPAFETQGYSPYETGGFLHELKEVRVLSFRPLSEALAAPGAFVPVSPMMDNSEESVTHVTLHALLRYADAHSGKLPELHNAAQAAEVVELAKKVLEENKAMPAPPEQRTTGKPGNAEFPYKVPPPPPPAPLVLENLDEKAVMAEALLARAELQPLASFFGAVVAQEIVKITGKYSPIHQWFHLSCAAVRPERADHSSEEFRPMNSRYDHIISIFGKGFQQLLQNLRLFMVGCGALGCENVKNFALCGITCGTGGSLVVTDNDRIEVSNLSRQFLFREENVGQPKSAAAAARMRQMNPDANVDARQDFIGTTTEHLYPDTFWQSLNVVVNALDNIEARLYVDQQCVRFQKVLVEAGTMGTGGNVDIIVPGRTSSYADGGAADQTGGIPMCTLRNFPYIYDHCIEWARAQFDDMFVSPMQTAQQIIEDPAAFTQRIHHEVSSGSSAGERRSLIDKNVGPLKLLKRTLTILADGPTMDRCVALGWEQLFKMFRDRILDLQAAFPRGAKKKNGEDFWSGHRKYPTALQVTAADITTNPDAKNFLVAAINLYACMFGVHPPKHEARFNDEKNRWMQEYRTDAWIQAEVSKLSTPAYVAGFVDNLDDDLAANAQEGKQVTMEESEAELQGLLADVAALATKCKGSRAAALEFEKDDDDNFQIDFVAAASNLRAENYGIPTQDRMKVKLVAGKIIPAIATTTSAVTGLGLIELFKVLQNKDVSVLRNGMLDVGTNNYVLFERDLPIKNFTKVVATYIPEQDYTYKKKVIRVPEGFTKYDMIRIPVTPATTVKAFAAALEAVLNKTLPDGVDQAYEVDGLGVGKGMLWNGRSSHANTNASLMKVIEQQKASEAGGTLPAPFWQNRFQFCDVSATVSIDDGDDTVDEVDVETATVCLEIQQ

[3] = target: AMP-activated protein kinase, AMPK (Homo sapiens) (UniProt P54646+O43741+P54619+Q9UGJ0+Q9Y478+Q13131+Q9UGI9); test: AMP-dependent Kinase enzyme assay. An in vitro enzyme assay that detects ADP turnover that is directly proportional to AMPK activity. This uses naive AMPK that is activated during the assay with MK-8722; type: functional; conditions: 30 µM
[4] = target: Sialic acid-binding Ig-like lectin 9 (Homo sapiens) (UniProt Q9Y336); test: Hs-Siglec9 ALPHAscreen SOP 20170721; conditions: 10 µM
Sialic acid-binding Ig-like lectin 9 (Homo sapiens), sequence (Q9Y336 whole entry): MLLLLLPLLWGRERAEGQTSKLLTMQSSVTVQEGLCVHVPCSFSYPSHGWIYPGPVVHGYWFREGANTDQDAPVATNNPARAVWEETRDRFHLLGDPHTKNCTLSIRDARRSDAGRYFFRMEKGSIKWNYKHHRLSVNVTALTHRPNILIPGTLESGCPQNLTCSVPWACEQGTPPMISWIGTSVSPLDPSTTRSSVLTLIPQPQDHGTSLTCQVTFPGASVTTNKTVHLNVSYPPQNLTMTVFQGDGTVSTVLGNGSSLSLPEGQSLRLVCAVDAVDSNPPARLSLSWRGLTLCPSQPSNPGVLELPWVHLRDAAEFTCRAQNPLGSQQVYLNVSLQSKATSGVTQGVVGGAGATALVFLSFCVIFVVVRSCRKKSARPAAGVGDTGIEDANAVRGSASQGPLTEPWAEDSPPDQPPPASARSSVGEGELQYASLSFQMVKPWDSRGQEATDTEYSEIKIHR

Trypanosoma cruzi = test: Trypanosoma cruzi phosphomannomutase and mannose-1-phosphate guanylyltransferase assay; type: functional; conditions: 10 µM
[5] = target: T2, Arginase-2, mitochondrial (Homo sapiens) (UniProt P78540); test: in vitro enzyme assay to detect the production of urea directly proportional to the activity of Arginase II; type: functional; conditions: 33.3 µM; further: in the data most compounds retested in dose-response had high values
T2 sequence (whole entry): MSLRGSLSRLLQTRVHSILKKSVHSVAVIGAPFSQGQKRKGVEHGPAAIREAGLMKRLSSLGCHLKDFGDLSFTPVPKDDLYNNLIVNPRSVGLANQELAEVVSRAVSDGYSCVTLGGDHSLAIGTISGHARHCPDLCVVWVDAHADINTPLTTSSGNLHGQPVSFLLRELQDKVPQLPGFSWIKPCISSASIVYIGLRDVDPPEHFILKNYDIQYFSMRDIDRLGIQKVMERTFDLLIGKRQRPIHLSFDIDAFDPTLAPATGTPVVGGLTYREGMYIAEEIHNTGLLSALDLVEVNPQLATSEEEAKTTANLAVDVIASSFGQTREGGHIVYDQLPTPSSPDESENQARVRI

[6] = target: T3, Proteasome subunit beta (Trypanosoma cruzi) (UniProt O96673); test: Trypanosoma cruzi proteasome chymotrypsin-like activity (TcProtChymo) assay.; further: in the data most compounds retested in dose-response had high values; type: functional; conditions: 9.37 µM
T3 sequence (whole entry): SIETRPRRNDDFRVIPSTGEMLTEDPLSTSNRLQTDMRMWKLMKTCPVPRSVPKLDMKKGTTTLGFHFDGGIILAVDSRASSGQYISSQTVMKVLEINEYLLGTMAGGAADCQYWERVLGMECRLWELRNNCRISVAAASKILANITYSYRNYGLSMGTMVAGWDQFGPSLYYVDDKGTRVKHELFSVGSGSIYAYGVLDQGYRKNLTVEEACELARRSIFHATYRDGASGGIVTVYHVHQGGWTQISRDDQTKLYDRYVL

Homo sapiens = organism: Homo sapiens; test: To identify inhibition of the IFN signalling (Jak-Stat) pathway via expression of an eGFP reporter gene under the control of an IFN-stimulated response element (ISRE) containing MxA promoter.; type: functional; conditions: 30 µM
[7] = target: T4, Tyrosyl-tRNA synthetase, putative (Trypanosoma cruzi (strain CL Brener)) (UniProt Q4DSP6); test: Trypanosoma cruzi tyrosyl tRNA synthetase (TcYRS) _High Tyrosine SOP; type: functional; conditions: 30 µM; further: in the data most compounds retested in dose-response had high values
T4 sequence (whole entry): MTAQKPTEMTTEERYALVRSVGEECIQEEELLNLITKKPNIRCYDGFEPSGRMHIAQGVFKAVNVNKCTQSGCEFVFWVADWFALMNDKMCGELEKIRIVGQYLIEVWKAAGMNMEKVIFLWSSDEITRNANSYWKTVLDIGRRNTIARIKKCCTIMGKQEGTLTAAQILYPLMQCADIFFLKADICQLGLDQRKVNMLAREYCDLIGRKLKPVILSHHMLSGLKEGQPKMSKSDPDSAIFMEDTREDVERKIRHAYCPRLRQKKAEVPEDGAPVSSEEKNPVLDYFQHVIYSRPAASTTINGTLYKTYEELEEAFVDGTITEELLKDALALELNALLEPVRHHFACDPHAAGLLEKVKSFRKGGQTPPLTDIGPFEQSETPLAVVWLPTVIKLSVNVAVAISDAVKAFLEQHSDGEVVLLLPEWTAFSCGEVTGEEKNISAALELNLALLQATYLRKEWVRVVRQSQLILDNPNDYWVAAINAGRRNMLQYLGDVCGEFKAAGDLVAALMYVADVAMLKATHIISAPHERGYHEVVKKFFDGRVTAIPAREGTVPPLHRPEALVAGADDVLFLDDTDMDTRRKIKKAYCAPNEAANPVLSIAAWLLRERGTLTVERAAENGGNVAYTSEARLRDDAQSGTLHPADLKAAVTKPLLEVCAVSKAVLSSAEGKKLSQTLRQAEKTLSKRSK

[8] = target: T4, Tyrosyl-tRNA synthetase, putative (Trypanosoma cruzi (strain CL Brener)); test: Trypanosoma cruzi tyrosyl tRNA synthetase (TcYRS) SOP; type: functional; conditions: 30 µM
[9] = target: Chromo domain-containing protein 1 (Saccharomyces cerevisiae (strain ATCC 204508 / S288c) (Baker's yeast)) (UniProt P32657); test: ScCHD-1 Enzyme Inhibition Assay; type: functional; conditions: 30 µM; further: in the data most compounds retested in dose-response had high values
Chromo domain-containing protein 1 (Saccharomyces cerevisiae (strain ATCC 204508 / S288c) (Baker's yeast)), sequence (P32657 whole entry, the tested form may be a part): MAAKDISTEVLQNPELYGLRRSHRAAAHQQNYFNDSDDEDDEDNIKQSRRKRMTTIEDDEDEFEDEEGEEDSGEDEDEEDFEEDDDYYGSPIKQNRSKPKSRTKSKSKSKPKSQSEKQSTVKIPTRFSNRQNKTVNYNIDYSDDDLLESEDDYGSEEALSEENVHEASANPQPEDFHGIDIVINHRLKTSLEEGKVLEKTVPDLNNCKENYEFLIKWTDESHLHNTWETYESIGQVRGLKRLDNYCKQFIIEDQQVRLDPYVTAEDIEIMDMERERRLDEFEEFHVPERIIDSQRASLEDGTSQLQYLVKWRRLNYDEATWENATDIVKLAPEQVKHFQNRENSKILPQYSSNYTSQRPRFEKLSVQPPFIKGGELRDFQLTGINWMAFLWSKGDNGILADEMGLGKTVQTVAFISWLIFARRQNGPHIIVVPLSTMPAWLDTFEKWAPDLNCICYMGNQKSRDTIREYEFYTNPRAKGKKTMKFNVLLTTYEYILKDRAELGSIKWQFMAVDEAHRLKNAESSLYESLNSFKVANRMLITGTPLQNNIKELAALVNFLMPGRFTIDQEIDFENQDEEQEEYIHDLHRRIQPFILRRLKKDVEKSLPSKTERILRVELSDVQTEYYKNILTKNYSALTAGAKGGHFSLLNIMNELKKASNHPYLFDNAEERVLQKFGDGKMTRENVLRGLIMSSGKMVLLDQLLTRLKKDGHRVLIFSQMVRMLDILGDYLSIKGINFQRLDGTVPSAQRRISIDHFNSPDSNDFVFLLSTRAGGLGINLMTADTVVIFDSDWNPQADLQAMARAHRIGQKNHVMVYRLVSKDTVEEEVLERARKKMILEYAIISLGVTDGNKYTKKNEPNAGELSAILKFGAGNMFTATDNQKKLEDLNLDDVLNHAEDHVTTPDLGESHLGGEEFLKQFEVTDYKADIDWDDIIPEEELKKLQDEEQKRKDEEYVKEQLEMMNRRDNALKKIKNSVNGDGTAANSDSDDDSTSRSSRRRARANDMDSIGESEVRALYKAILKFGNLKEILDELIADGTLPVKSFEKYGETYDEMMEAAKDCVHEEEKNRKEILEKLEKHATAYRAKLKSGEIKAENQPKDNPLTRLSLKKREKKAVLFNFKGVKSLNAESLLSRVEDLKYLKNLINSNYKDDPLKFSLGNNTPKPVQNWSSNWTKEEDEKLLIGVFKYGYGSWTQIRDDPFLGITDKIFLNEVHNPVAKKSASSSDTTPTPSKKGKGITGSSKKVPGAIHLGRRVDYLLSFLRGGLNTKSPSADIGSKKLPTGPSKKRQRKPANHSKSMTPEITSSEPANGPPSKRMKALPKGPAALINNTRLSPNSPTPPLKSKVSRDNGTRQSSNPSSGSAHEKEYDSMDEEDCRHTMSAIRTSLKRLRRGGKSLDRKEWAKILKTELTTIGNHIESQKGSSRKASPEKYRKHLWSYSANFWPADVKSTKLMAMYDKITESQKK

Row | Structure (SMILES) | Percent Effect [1] | Percent Effect [2] | Percent Effect [3] | Percent Effect [4] | Percent Effect (Trypanosoma cruzi) | Percent Effect [5] | Percent Effect [6] | Percent Effect (Homo sapiens) | Percent Effect [7] | Percent Effect [8] | Percent Effect [9]
1 | CC(C)Oc1cc(N2CCC(N3CCC(O)CC3)CC2)nc(N)n1 | 0.0362% | 8.11% | -10% | 8.23% | 4.63% | -0.476% | 11% | 12.1% | 8.99% | 17.1% | -4.42%
2 | CN(C)C(=O)CC1CC2(CCN(C(=O)N(C)C)CC2)Oc2ccccc21 (configuration not stated) | -2.94% | 8.11% | -0.534% | -1.19% | -4.79% | 2.73% | 9.53% | 4.7% | 1.07% | 6.17% | -4.24%
3 | COc1ccccc1C(=O)N(C)Cc1ncc(C)c(OC)c1C | -0.917% | -2.6% | 2.31% | 10.5% | -1.86% | 0.21% | 3.8% | 5.2% | -0.952% | -2.35% | -15.8%
4 | COc1ccc(CN2CCn3cc(CN4CCN(C)CC4)nc3C2)cc1 | -4.41% | 8.11% | 4.53% | -5.52% | -2.83% | 4.78% | 18.4% | -7.72% | -2.16% | 5.13% | 3.23%
5 | Cc1ncsc1CN1CC[C@H]2C(=O)N(c3ccccc3)CCO[C@H]2C1 | -1.58% | 10.7% | 7.3% | -5.67% | -0.591% | 1.17% | 16.5% | 14.6% | 11.7% | 16.7% | -4.23%
6 | O=C(c1ccc[nH]1)N1CCCC2(CCN(c3ccsc3)C2=O)C1 (configuration not stated) | -0.928% | -2.6% | 11.3% | 3.88% | -3.06% | -5.81% | 1.57% | 4.99% | -3.17% | -3.85% | -1.57%
7 | O=C(NCCC1=CCCCC1)NCc1nnc2n1CCC2 | -2.33% | 15.8% | 1.86% | -11.8% | -5.88% | 7.91% | 6.18% | 7.88% | 7.39% | 16.1% | -8.65%
8 | O=C(C1CC1)N1CCCC1C1CCN(Cc2ccccc2)CC1 (configuration not stated) | -2.89% | 2.63% | 6.02% | -2.3% | 0.682% | -4.73% | 4.31% | -4.47% | 4.25% | 5.2% | -2.33%
9 | Cc1cc(C[C@@H]2CCC[C@H]2NCc2ccccc2C(F)(F)F)on1 | -4.94% | 1.35% | 8.14% | -0.325% | 0% | 2.55% | 6.4% | 13.5% | 2.15% | 9.09% | -10.5%
10 | Cc1cnn(CC2CN(Cc3nc(-c4ccoc4)no3)CCO2)c1 (configuration not stated) | -2.87% | 8.11% | -1.58% | 1.14% | 7.08% | 0.401% | 2.16% | 13.1% | 3.45% | 11.1% | -9.57%
11 | CN(C(=O)c1cccc2[nH]ncc12)C1CCN(c2ccccn2)CC1 | -8.48% | 7.79% | -0.81% | -5.52% | -4.6% | -3.16% | -4.12% | 30.5% | 0.952% | 2.35% | -18.1%
12 | CCC1=N[C@@]2(CC[C@@H]3CN(C(=O)NCC(C)C)C[C@@H]32)C(=O)N1CC(C)C | -3.96% | 8% | 0.0094% | 5.84% | 4.25% | -55% | 12.8% | 2.46% | 8.33% | 10% | -6.18%
13 | O=C(Cc1ccc(F)cc1)NCCNCC1CNc2ccnn2C1 (configuration not stated) | -1.32% | 18.9% | -4.44% | 24.8% | 10.8% | 10% | 6.72% | 2.03% | 8.99% | 17.1% | -7.92%
14 | COc1ccc(CN2CCn3c(CNS(C)(=O)=O)nnc3C2)cc1 | -9.41% | 5.41% | -37.8% | -5.71% | -16.5% | -3.5% | 2.77% | 14.7% | 0% | 5.13% | 1%
15 | O=C(c1nc(=O)[nH][nH]1)N1CCCC(c2cc(C(F)(F)F)[nH]n2)C1 (configuration not stated) | -9.02% | -8.11% | -7.65% | 26.3% | 11.2% | 2.77% | 10.8% | 15.2% | 5.94% | 13.4% | -7.89%
16 | Cc1cnn(C2CCCN(C(=O)C3=NN(C)C(=O)CC3)C2)c1 (configuration not stated) | -6.81% | 21.6% | -15.8% | 11.8% | 8.4% | 3.21% | 15.7% | 2.98% | 8.37% | 13.6% | -12.6%
17 | Cc1ccc(OCC(=O)NS(=O)(=O)c2cccnc2)cc1C | 0.796% | 15.8% | 3.98% | -2.26% | -7.52% | -3.45% | 17.4% | 29.1% | -1.47% | 4.88% | -9.25%
